Source: PubChem BioAssay
Sampled rows, rich in hits. Any-hit rate of the full collection: about 3.6%.
TSHR ag – TSH receptor (human) agonism. HEK293-CNG-TSHR cells (CNG channel as cAMP sensor), membrane potential dye, cAMP. Potency, µM (titrated, usually from 57.1 µM), actives largely listed as activators. 73,000 compounds, 0.48% hits. AID 926; active = well fitted activation curve with a large enough effect in the main read-out, with a control signal flat, not every such curve was filed as active; inconclusive = small, poorly fitted or top-dose-only effect, or a change in a side signal; inactive = no such curve, though single readings can be large or run the other way; reference of the percent scale not stated here;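 also: the control signal comes from parental cells without the receptor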
Target sequence (P16473 whole entry, looked up): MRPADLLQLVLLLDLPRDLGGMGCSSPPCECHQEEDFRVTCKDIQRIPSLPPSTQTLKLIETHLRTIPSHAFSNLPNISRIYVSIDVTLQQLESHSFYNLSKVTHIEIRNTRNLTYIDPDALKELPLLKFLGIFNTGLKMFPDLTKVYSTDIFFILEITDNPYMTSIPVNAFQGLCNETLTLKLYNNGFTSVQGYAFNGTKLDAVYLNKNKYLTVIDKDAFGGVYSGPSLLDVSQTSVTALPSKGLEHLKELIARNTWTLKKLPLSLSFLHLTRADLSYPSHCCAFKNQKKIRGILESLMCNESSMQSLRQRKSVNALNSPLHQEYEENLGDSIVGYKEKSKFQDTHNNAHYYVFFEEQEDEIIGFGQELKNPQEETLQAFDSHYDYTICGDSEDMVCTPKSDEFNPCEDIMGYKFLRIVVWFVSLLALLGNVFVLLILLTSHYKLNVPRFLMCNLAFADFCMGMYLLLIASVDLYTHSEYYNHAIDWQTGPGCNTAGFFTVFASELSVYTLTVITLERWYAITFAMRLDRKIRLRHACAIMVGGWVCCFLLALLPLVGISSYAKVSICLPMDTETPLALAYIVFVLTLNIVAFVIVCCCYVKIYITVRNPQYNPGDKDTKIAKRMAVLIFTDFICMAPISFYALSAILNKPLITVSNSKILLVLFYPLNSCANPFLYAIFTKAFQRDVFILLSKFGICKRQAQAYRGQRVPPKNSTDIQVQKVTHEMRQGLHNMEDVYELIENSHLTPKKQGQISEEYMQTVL
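HEK 293 cells stably expressing TSHR and a modified CNG channel, with CNG-only parental cells as counterscreen, were preloaded 60 min at room temperature with membrane potential dye containing 100 uM RO 20-1724. Compound exposure was 30 min, and depolarization was read as fluorescence at 590 nm.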
HEK293 cAMP cs – counter-screen for TSHR agonists: cAMP increase in parental HEK293 | parental HEK293 CNG cAMP sensor, membrane potential fluorescence | Potency, µM (top dose mostly 57.1 µM), most hits filed as activators | 73,000 compounds, 2.5% hits | AID 938; also: nearly all actives have a fitted effect of over 55% in size
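Counterscreen for endogenous-receptor signalling: CNG-channel HEK 293 cells report cAMP rise by membrane depolarization. After 60 min dye equilibration with 100 uM RO 20-1724, compounds incubated 30 min before bottom-read fluorescence at 590 nm.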
CRE-bla Fsk – alters forskolin-stimulated CRE reporter signaling in CHO cells; CHO CRE-bla reporter (cAMP response element driving beta-lactamase), forskolin EC10, beta-lactamase ratio; Potency, µM (highest dose often 38.2 µM), usual class: activators; 71,000 compounds, 2.5% hits; active = well fitted activation curve with a large enough effect in the signal ratio, with a control signal flat, not every such curve was filed as active; inconclusive = small, poorly fitted or top-dose-only effect, or effect the other way, or a change in a side signal; the % refers to the signal ratio
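Reporter-gene assay: CHO cells with beta-lactamase behind cAMP responsive elements, co-treated with compound and EC10 NKH 477 for 3 hours at 37 degrees Celsius. Activity came from the 460/530 nm CCF4 emission ratio.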
IkB sig inh – inhibitors of IkB signaling in ABC-DLBCL cells; AID 445; 110,000 compounds, 0.04% hits; ABC-DLBCL IkBa-CBG/CBR dual luciferase ratio, 4 h; response scale: scaled: untreated 0%, proteasome inhibitor 100%; Potency, µM (doses to about 57.1 µM); active = well fitted curve in the direction sought with a large enough effect in the signal ratio, not every such curve was filed as active; inconclusive = small, poorly fitted or top-dose-only effect, or a change in a side signal; the % refers to the signal ratio;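 also: the direction sought is a rising ratio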
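In this assay, an IκBα–CBG68 fusion accumulates when IKK-driven degradation is blocked; native CBR normalizes for cell number. OCI-Ly3 cells were treated 4 h with compound and doxycycline, then green and red light read after Chroma-Glo addition.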
ERK AVP inh – vasopressin-driven ERK pathway inhibition; 72,000 compounds, 0.99% hits; Potency, µM (titrated, usually from 57.5 µM), hits mostly inhibitors; HEK293-V1b, vasopressin-stimulated pERK AlphaScreen; also: nearly all actives have a fitted effect of over 55% in size
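HEK293 cells stably expressing V1b receptor, preincubated 30 min at 37 °C with compound, then stimulated 5 min with 25 nM vasopressin. Phospho-ERK by AlphaScreen SureFire after 5 h RT; normalized to DMSO and vasopressin; AC50 by Hill fit.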
Numbers stand for hits; 0 = inactive; ? = inconclusive; - = not tested or not shown; ! = not confirmed by another sample; [ ] = another dose, or the depositor's remark. Unless noted, calls follow the shape of the dose curve; as a rule, active = well fitted curve in the direction sought with a large enough effect; inconclusive = small, poorly fitted or top-dose-only effect, or another doubt; inactive = no such curve, though single readings can be large; an effect the other way counts as inactive or inconclusive.

SMILES	TSHR ag	HEK293 cAMP cs	CRE-bla Fsk	IkB sig inh	ERK AVP inh
CCNc1ncc2nc(-c3cn(C)c4ccccc34)c(=O)n(C)c2n1	0	0	?	0[11.4 µM]	0
COc1ccc(OC)c(NC(=O)c2cc3ccccc3o2)c1	?	32µM	?	0	0
CS(=O)(=O)Nc1cccc(-c2nc(Nc3ccccc3)c3ccccc3n2)c1	-	0	?	0[11.4 µM]	?
CCOc1ccccc1OCc1nn2c(COc3ccccc3)nnc2s1	?	15.8µM	?	0	0
O=C(Nc1cnccn1)c1cccc(C(F)(F)F)c1	?	20µM	0	0	0
O=C(Nc1ccc(CN2CCOCC2)cc1)c1cc2ccccc2o1	0	0	0	?	25µM
CCCC(=O)N(c1ccc(OCC)cc1)C1C=CS(=O)(=O)C1 (stereo unspecified)	?	3.2µM	0	0	0
Cn1c(SCCCC(=O)c2ccccc2)nnc1-c1ccncc1	0	0	?	0	0
CCC(C)Sc1nc2c([nH]c3ccccc32)c(=O)n1C (stereo unspecified)	0	0	0	0	-
Cc1ccc(-n2ncc3c(=O)n(CC(=O)OCc4ccccc4)cnc32)cc1	?	25.1µM	0	0	0
COc1cccc(Cn2c(CNC(=O)CCc3ccccc3)nc3cccnc32)c1	-	-	-	0	-
COc1cccc(-c2nc(C(N)=O)c3[nH]c(=O)n(-c4cccc(Cl)c4)c3n2)c1OC	0	0	10µM	0	-
CN(C(=O)c1nc(-c2cccc(F)c2)n2c1CCCCC2)c1ccccc1F	-	-	-	0	-
CCOC(=O)c1c(OCC)[nH]c2c1cc(O)c1ccccc12	0	0	0	?	25.1µM
COc1ccc(Oc2nc(C)nc3c2oc2ccccc23)cc1	?	25µM	?	0	0
COc1ccc(N2CCN(CCCNS(=O)(=O)c3ccc4c(c3)oc(=O)n4C)CC2)cc1	?	?	0	0	?
CCOC(=O)c1c(NC(=O)C(F)(OC)C(F)(F)F)sc2c1CCN(C)C2 (stereo unspecified)	?	?	10µM	0	0
Cc1nc(Nc2ccc3c(c2)OCCO3)c2oc3ccccc3c2n1	-	0	?	0	16µM
O=C1c2ccccc2C(=O)N1Cc1nc(-c2ccncc2)no1	0	0	0	0	0
CC1(C)OC(=O)C(=CNc2ccccc2)C(=O)O1	0	0	0	0	0
COc1ccc(C(=O)CSc2nc3nc(C)cc(C)n3n2)cc1OC	0	0	4µM	0	?
O=C1c2ccccc2C(=O)N1CCCc1nc(-c2ccc(Cl)cc2)no1	?	0.16µM	0	0	0
CCOc1ccccc1N1CC(C(=O)Nc2ccccc2N2CCOCC2)CC1=O (stereo unspecified)	0	0	0	0	0
COc1ccc(CCNc2nnc(Sc3nnnn3-c3ccccc3)s2)cc1OC	0	0	10µM	?	?
CCc1c(C)nc(Nc2nc(C)c3cc(OC)ccc3n2)[nH]c1=O	0	0	?	?	0
SMILES	TSHR ag	HEK293 cAMP cs	CRE-bla Fsk	IkB sig inh	ERK AVP inh
Cc1nc2ccc(NC(=O)N3CCSCC3)cc2nc1C	0	0	?	0	0
CCOC(=O)CSc1ccc2nnc(-c3cccs3)n2n1	?	?	3.98µM	0	-
COC(=O)C1CCN(C(c2cc(OC)c(OC)c(OC)c2)c2sc3nc(C)nn3c2O)CC1 (stereo unspecified)	0	0	13µM	0	-
COc1ccccc1CCn1c(=O)c(-c2cccc(F)c2)nc2cncnc21	?	?	?	0[11.4 µM]	0
COCCCN1C(=O)C(=O)/C(=C(/O)c2ccc(OC(C)C)cc2)C1c1ccncc1 (stereo unspecified)	0	0	0	0	0
CCc1c(C)c2ccc(O)c(CN3CCN(c4ccccc4)CC3)c2oc1=O	-	-	-	0	-
CCN(CCCNC(=O)c1nn(-c2ccc(C)cc2)c(=O)c2c1c1ccccc1n2C)c1cccc(C)c1	-	-	-	0	-
O=C(CSc1nnc(COc2ccccc2)n1Cc1ccco1)Nc1ccc2c(c1)OCCO2	20µM	0	0	0	0
OCc1cn(-c2ccccc2)nc1-c1ccc2c(c1)OCCO2	0	0	0	?	25µM
CCOc1cc(CNc2ncc(-c3ccc(OC)cc3)n2C)ccc1O	0	0	?	0	0
Nc1nc(CSc2nc3ccccc3s2)nc(N2CCCCC2)n1	?	?	5µM	0	0
O=C(CSc1nc2c(c(C(F)(F)F)n1)CCc1ccccc1-2)NCc1ccco1	?	25.1µM	0	0	0
CCC(C)NC(=O)Cn1c(=O)cc(-c2ccccc2)c2c(C)nn(C)c21 (stereo unspecified)	-	-	-	0	-
N#CC1=C(N)Oc2n[nH]c(-c3ccc(F)cc3)c2C1c1cccnc1 (stereo unspecified)	0[11.4 µM]	0	0	0	15.8µM
Cc1nc2scc(-c3ccccc3)c2c(=O)n1/N=C/c1ccco1	0[11.4 µM]	0	0	0	0
Cn1c(/C(C#N)=C(\O)CN2CCN(Cc3ccccc3)CC2)nc2ccccc21	?	31.6µM	0	0	0
CN(c1ccccc1)c1nc(-n2ccnc2)nc(-n2ccnc2)n1	-	0	?	0	?
O=C(Cn1cnc2c(oc3ccccc32)c1=O)N1CCCc2ccccc21	0	0	0	0	0
CC(=O)Nc1ccc(N2C(=O)CSC2c2ccc(F)cc2)cc1 (stereo unspecified)	0	0	?	0	0
CCn1cc(C(=O)N2CCN(C(=O)c3ccco3)CC2)c2cc(OC)c(OC)cc2c1=O	0[11.4 µM]	0	10µM	0	0
COC(=O)COc1cccc(NS(=O)(=O)c2ccc(NC(C)=O)cc2)c1	0	0	0	0	0
COc1ccc2occ(CC(=O)Nc3ccc(S(=O)(=O)Nc4nccc(C)n4)cc3)c2c1	-	-	-	0	-
COc1ccc2c(CNCc3ccco3)c(C(=O)O)n(Cc3ccccc3)c2c1	-	-	-	0	-
O=c1c2ccccc2nnn1CSc1nnc(-c2cccs2)n1Cc1ccccc1	?	?	?	?	0
Cc1ccc(C2C3=C(CC(C)(C)CC3=O)NC3=C2C(=O)CC(C)(C)C3)o1	13µM	0	?	0	0
COCCNc1nc(C)nc2c1nc(-c1ccccc1)n2CC1CCN(C)CC1	0	0	0	-	0
c1ccc(-c2nc(N3CCN(c4ccccc4)CC3)nc(-n3ccnc3)n2)cc1	?	?	0	0	0
CCNc1ncc2nc(-c3cn(C)c4ccccc34)c(=O)n(C[C@H]3CCCO3)c2n1	0	0	0.79µM	0[11.4 µM]	?
